{"source": "PubChem BioAssay", "note": "Active and inactive are the calls of the source.", "data": [{"test_system": "not listed separately", "assay": "CREB reporter modulators under forskolin, primary screen, cell-based, PC12, CRE-LacZ reporter, forskolin-stimulated (AID 1146);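 further: PC12 cells with 6xCRE LacZ reporter stimulated by forskolin 10 µM; beta-galactosidase reporter signal reflecting CREB driven transcription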", "details": "luminescence, 4.5 h, higher = more signal, called active from +8 up or from −8 down", "values": [{"smiles": "O=C1c2ccccc2[C@](Cc2ccccc2I)(C(=O)NCCN2CCOCC2)[C@H](c2ccc(CO)cc2)N1Cc1ccccc1Cl", "z-score": "-1.01 (inactive)"}, {"smiles": "O=C(N1CCCCC1)[C@]1(Cc2ccccc2)N=C(c2ccc(OCCCO)cc2)O[C@@H]1c1ccccc1", "z-score": "0.182 (inactive)"}, {"smiles": "CC(=O)NCCCC[C@@H]1NC(=O)[C@H]2C[C@@H](C(=O)NCCCCCCNC(=O)CS)[C@@H](c3ccc(O)cc3)N2C1=O", "z-score": "0.14 (inactive)"}, {"smiles": "O=C(CS)NCCCCCCNC(=O)[C@@H]1C[C@@H]2C(=O)NCC(=O)N2[C@@H]1c1cccc(OCCO)c1", "z-score": "-0.695 (inactive)"}, {"smiles": "CC[C@@H]1C=C(C(=O)O)[C@H](c2ccc(Br)cc2)N1S(=O)(=O)c1ccc(C)cc1", "z-score": "0.472 (inactive)"}, {"smiles": "CCOC(=O)C[C@H]1[C@H](OC(=O)c2ccccc2-c2ccccc2)[C@@H](NC(=O)CC(C)C)c2cc(OCCCO)ccc2N1C(=O)Cc1ccc(OC)cc1", "z-score": "0.0967 (inactive)"}, {"smiles": "CCCC[C@@H]1C[C@H]1[C@@H](NC(=O)c1cccs1)c1ccc(-c2ccccc2)cc1", "z-score": "2.05 (inactive)"}, {"smiles": "COc1ccc(-c2cc3c(c(-c4ccc(Oc5ccccc5)cc4)n2)[Si](C(C)C)(C(C)C)OC3)cn1", "z-score": "-0.0129 (inactive)"}, {"smiles": "CC(C)C(=C=CC[C@@H](O)c1ccc(OCCO)cc1)C[C@@H](O)COCc1ccccc1", "z-score": "-1.23 (inactive)"}]}, {"molecular_target": "Streptavidin (Streptomyces avidinii) (UniProt P22629)", "sequence (P22629 whole entry, looked up)": "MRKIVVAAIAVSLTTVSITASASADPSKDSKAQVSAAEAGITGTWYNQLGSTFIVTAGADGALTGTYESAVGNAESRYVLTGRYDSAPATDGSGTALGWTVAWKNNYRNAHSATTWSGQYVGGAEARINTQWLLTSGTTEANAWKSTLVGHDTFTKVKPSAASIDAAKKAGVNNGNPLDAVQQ", "assay": "streptavidin binders on small-molecule microarray, primary screen, artefact control for SMM compound annotation, biophysical, 635/667 nm fluorescence (AID 1147);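 further: signal reflects streptavidin binding to arrayed compounds as a control protein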", "details": "streptavidin binding, higher = more signal", "values": [{"smiles": "CCC(CC)C(O)C1C=CC2C(=O)NC(=O)C2N1Nc1ccc(Cl)cc1Cl", "note": "(stereo not drawn)", "composite z-score": 0.673}, {"smiles": "C=C(CCCC)/C(=C/C[C@@H](OC(=O)c1ccncc1)c1ccc(OCCO)cc1)c1cc(C(=O)OC)ccc1OC", "composite z-score": 0.378}, {"smiles": "CO[C@H]1O[C@H](CO)[C@@H](OC(=O)Nc2cccc(F)c2)[C@H](OC(=O)Nc2ccccc2)[C@@H]1OC(=O)Nc1ccccc1", "composite z-score": 0.255}, {"smiles": "C=C(COC)C(=O)CC[C@@H](OC(C)=O)c1ccc(CO)o1", "composite z-score": -0.374}, {"smiles": "COC(=O)[C@H](Cc1ccccc1)N1CC2=C[C@@H](C3CC3)n3c(=O)n(C)c(=O)n3[C@H]2[C@@H]1[C@@H](O)Cc1ccccc1", "composite z-score": 0.462}, {"smiles": "C=C[C@H](CO[Si](CC)(CC)CC)N(Cc1ccc(OC(C)=O)c(OC)c1)S(=O)(=O)c1ccc(Br)cc1", "composite z-score": 1.61}, {"smiles": "C=CCOC(=O)[C@H]1[C@@H]2C(=O)O[C@@H](c3ccccc3)[C@@H](c3ccccc3)N2[C@@H](c2ccc(OCCOC(=O)[C@H]3C[C@H]4C(=O)N[C@@H](CCCCNC(C)=O)C(=O)N4[C@H]3c3ccc(O)cc3)cc2)[C@]12C(=O)Nc1ccc(I)cc12", "composite z-score": 0.142}, {"smiles": "CC(C)C(O)C1C=CC2C(=O)NC(=O)C2N1Nc1ccc(Cl)cc1Cl", "note": "(stereo not drawn)", "composite z-score": -0.204}, {"smiles": "COc1ccc([Si](C)(C)[C@H]2[C@H](CCO)O[C@@]3(C(=O)N(Cc4ccc(N(C=O)c5ccccc5)cc4)c4ccccc43)[C@@H]2C)cc1", "composite z-score": 0.114}, {"smiles": "CC(C)C(O)C1C=CC2C(=O)N(c3ccccc3)C(=O)C2N1Nc1ccc([N+](=O)[O-])cc1", "note": "(stereo not drawn)", "composite z-score": 0.122}, {"smiles": "CC(C)C[C@@H]1NC(=O)[C@H](C(C)C)NC(=O)[C@@]23C(=O)N[C@@H](Cc4ccccc4)C2[C@H](C)[C@@]2(C)O[C@H]2C3/C=C/CC/C=C/CNC1=O", "note": "(stereo partly drawn)", "composite z-score": 0.186}, {"smiles": "CC1(C)[C@@H]2CC(C(O)C3C=CC4C(=O)N(c5ccccc5)C(=O)C4N3Nc3ccc([N+](=O)[O-])cc3)=C[C@H]1C2", "note": "(stereo partly drawn)", "composite z-score": 1.18}, {"smiles": "COc1ccccc1CN1C(=O)c2ccccc2[C@@]2(Cc3ccccc3N(CC(C)C)C2=O)[C@@H]1c1ccc(CO)cc1", "composite z-score": -0.551}, {"smiles": "CC1CC/C=C\\[C@H]2OC34C=CCN(C(C)(C)C)C(=O)[C@H]3N(C(C)CO)C(=O)[C@@H]4C2C(=O)O1", "note": "(stereo partly drawn)", "composite z-score": -1.3}, {"smiles": "O=C(NCCO)C1=C[C@H](Oc2ccccc2I)[C@@H](O)[C@H](N(Cc2ccco2)C(=O)Cc2ccccc2)C1", "composite z-score": 0.317}, {"smiles": "CN(C)CCCC[C@@H]1NC(=O)[C@H]2C[C@@H](C(=O)NCCCCCCN)[C@@H](c3ccc(O)cc3)N2C1=O", "composite z-score": 1.28}, {"smiles": "COC(=O)C(CC#Cc1ccc2c(c1)[C@]1(C(=O)N2)[C@H](c2ccc(OCCO)cc2)N2[C@H](c3ccccc3)[C@H](c3ccccc3)OC(=O)[C@H]2[C@@H]1C(=O)N1CCc2cc(OC)c(OC)cc2C1)C(=O)OC", "composite z-score": 1.52}, {"smiles": "[N-]=[N+]=Nc1ccccc1[C@H]1OC(c2ccc(OCCCO)cc2)=N[C@@]1(CCS(=O)(=O)c1ccccc1)C(N)=O", "composite z-score": 0.751}, {"smiles": "COC(=O)[C@@]1(Cc2ccc(F)cc2)[C@H]2c3cc(C(=O)N(C)C)n(Cc4ccccc4)c3C[C@H]2CN1C(=O)c1ccccc1", "composite z-score": 1.16}]}]}
